Test [1] can be described thus: NCI Yeast Anticancer Drug Screen. Data for the rad50 strain (AID 155).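 Note: 0% = growth of vehicle-only cultures of the same strain.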 Conditions: S. cerevisiae rad50 strain growth inhibition, stronger effect = higher value. The essentials:
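Genetically altered yeast (DNA repair pathway); compound treatment; growth inhibition vs vehicle ctrl.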

Test [2] in a line: NCI Yeast Anticancer Drug Screen. Data for the mec2-1 strain (AID 157). The following applies: S. cerevisiae mec2-1 strain, stronger effect = higher value. The essentials: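 Test agents were screened against the mec2-1 yeast strain, with defined DNA repair or cell cycle alteration. Growth was scored as inhibition against vehicle-only controls.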
Test [3] is described as follows: NCI Yeast Anticancer Drug Screen. Data for the sgs1 mgt1 strain (AID 161).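 Note: 0% = growth of cultures given vehicle only.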 The following applies: S. cerevisiae sgs1 mgt1 strain, stronger effect = higher value. The essentials: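 Genetically altered yeast, compound exposure, growth inhibition relative to vehicle.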
The nature of test [4]: NCI Yeast Anticancer Drug Screen. Data for the cln2 rad14 strain (AID 165).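 Note: 0% = growth equal to vehicle treated cultures.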 Conditions: S. cerevisiae cln2 rad14 strain, stronger effect = higher value. The essentials:
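Growth of compound-exposed yeast (cln2 rad14 genotype) measured and expressed as inhibition relative to vehicle.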

Test [5] in a line: NCI Yeast Anticancer Drug Screen. Data for the bub3 strain (AID 167). The following applies: S. cerevisiae bub3 mutant strain, stronger effect = higher value. The essentials: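 Yeast carrying a defined mutation is treated with each compound, and growth is compared with that of vehicle-exposed cells to give inhibition.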
A short description of test [6]: NCI Yeast Anticancer Drug Screen. Data for the mlh1 rad18 strain (AID 175). The following applies: S. cerevisiae mlh1 rad18 strain growth inhibition, stronger effect = higher value. The essentials: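 In this whole-cell yeast screen, a strain with altered DNA damage repair is challenged with compound, and its growth is measured against matched vehicle-treated controls.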
The mark [7] stands for this setting: at 5.0 µM (retest, dose inferred, filed as 0.5).
[8] abbreviates: at 50.0 µM (retest, dose inferred, filed as 5.0).

SMILES strings stand for the structures. This is part of a sample that, as a whole, favours compounds with a hit. Of some 79,000 tested, about 15% had one in any assay. A number with no mark means an inactive call. Calls of active or inactive are those of the source. Cut-off read from the data, not from the text of the source: active = growth inhibition above about 70%; inactive = the rest.

For `CN(C)CC/[N+]([O-])=C(/c1ccccc1)C12CC3CC(CC(C3)C1)C2`, the growth inhibition is -6% in test [1] (setting [7]); 6% in test [1] (setting [8]); -16.6% in test [1] (at 50.0 µM); -1% in test [2] (setting [7]); -1% in test [2] (setting [8]); 1.8% in test [2] (at 50.0 µM). In addition, the growth inhibition in test [3] (setting [7]) was 14%; in test [3] (setting [8]), 31%; in test [3] (at 50.0 µM), 16.9%; in test [4] (setting [7]), 7%; in test [4] (setting [8]), -1%; in test [4] (at 50.0 µM), 17.1%. In addition, the growth inhibition in test [5] (setting [7]) is 1%; in test [5] (setting [8]), 3%; in test [5] (at 50.0 µM), -1.9%; in test [6] (setting [7]), 9%; in test [6] (setting [8]), 25%; in test [6] (at 50.0 µM), 70.6% (active).
On to `Cc1cc2c(cc1S(=O)(=O)O)C1C(C3C2C2(Cl)C(Cl)=C(Cl)C3(Cl)C2(Cl)Cl)C2(Cl)C(Cl)=C(Cl)C1(Cl)C2(Cl)Cl` (stereo not given), for which the growth inhibition in test [1] (setting [7]) is 1%; in test [1] (setting [8]), 69%; in test [1] (at 50.0 µM) it was 82.4% (active); in test [2] (setting [7]), -14%; in test [2] (setting [8]) it was 72% (active); in test [2] (at 50.0 µM), 74.4% (active). In addition, the growth inhibition in test [3] (setting [7]) was 27%; in test [3] (setting [8]), 87% (active); in test [3] (at 50.0 µM), 86.8% (active); in test [4] (setting [7]) it was 33%; in test [4] (setting [8]) it was 84% (active); in test [4] (at 50.0 µM), 60.7%. For the same compound, the growth inhibition in test [5] (setting [7]) is -15%; in test [5] (setting [8]) it was 82% (active); in test [5] (at 50.0 µM), 70.8% (active); in test [6] (setting [7]), -20%; in test [6] (setting [8]), 87% (active); in test [6] (at 50.0 µM), 79.2% (active).
Turning to `CC(C)(C)N1C(=O)C(Cl)(C#N)C1c1ccccc1` (stereo not given), the growth inhibition in test [1] (setting [7]) was 7%; in test [1] (setting [8]) it was 25%; in test [1] (at 50.0 µM), 43.5%; in test [2] (setting [7]), -4%; in test [2] (setting [8]), 8%; in test [2] (at 50.0 µM), 26.6%. Further, the growth inhibition is -3% in test [3] (setting [7]); 27% in test [3] (setting [8]); 73.5% (active) in test [3] (at 50.0 µM); 9% in test [4] (setting [7]); 11% in test [4] (setting [8]); 19.9% in test [4] (at 50.0 µM). Besides, the growth inhibition is -1% in test [5] (setting [7]); 0% in test [5] (setting [8]); -6.3% in test [5] (at 50.0 µM); -11% in test [6] (setting [7]); 26% in test [6] (setting [8]); 72.5% (active) in test [6] (at 50.0 µM).
As for `O=c1oc(-c2ccc(Cl)c([N+](=O)[O-])c2)ns1`, the growth inhibition in test [1] (setting [7]) is 1%; in test [1] (setting [8]) it was 92% (active); in test [1] (at 50.0 µM), 97.1% (active); in test [2] (setting [7]), 3%; in test [2] (setting [8]) it was 93% (active); in test [2] (at 50.0 µM), 95.3% (active). For the same compound, the growth inhibition in test [3] (setting [7]) was 4%; in test [3] (setting [8]), 89% (active); in test [3] (at 50.0 µM) it was 97.8% (active); in test [4] (setting [7]), 4%; in test [4] (setting [8]), 48%; in test [4] (at 50.0 µM), 53.6%. Moreover, the growth inhibition in test [5] (setting [7]) was 1%; in test [5] (setting [8]), 91% (active); in test [5] (at 50.0 µM) it was 97.2% (active); in test [6] (setting [7]), 2%; in test [6] (setting [8]), 98% (active); in test [6] (at 50.0 µM) it was 91.8% (active).
In the case of `O=C1C(Cl)=C(Nc2ccc(S(=O)(=O)Nc3ccccn3)cc2)C(=O)c2ccccc21`, the growth inhibition in test [1] (setting [7]) is 99% (active); in test [1] (setting [8]) it was 99% (active); in test [1] (at 50.0 µM), 99.3% (active); in test [2] (setting [7]), 99% (active); in test [2] (setting [8]), 99% (active); in test [2] (at 50.0 µM) it was 99.3% (active). Further, the growth inhibition in test [3] (setting [7]) was 96% (active); in test [3] (setting [8]), 99% (active); in test [3] (at 50.0 µM) it was 99.2% (active); in test [4] (setting [7]) it was 95% (active); in test [4] (setting [8]) it was 99% (active); in test [4] (at 50.0 µM), 99.2% (active). Moreover, the growth inhibition in test [5] (setting [7]) was 99% (active); in test [5] (setting [8]), 99% (active); in test [5] (at 50.0 µM) it was 98.7% (active); in test [6] (setting [7]) it was 90% (active); in test [6] (setting [8]) it was 99% (active); in test [6] (at 50.0 µM), 99.2% (active).
`OCC1(O)OCC(O)C(O)C1O` (stereo not given): the growth inhibition in test [1] (setting [7]) is -3%; in test [1] (setting [8]), 72% (active); in test [1] (at 50.0 µM), 74.7% (active); in test [2] (setting [7]), -2%; in test [2] (setting [8]), 68%; in test [2] (at 50.0 µM), 80% (active). The growth inhibition in test [3] (setting [7]) was 0%; in test [3] (setting [8]), 60%; in test [3] (at 50.0 µM), 72.7% (active); in test [4] (setting [7]), 7%; in test [4] (setting [8]), 29%; in test [4] (at 50.0 µM), 58.8%. Further, the growth inhibition in test [5] (setting [7]) is 1%; in test [5] (setting [8]), 69%; in test [5] (at 50.0 µM), 72.1% (active); in test [6] (setting [7]) it was -1%; in test [6] (setting [8]), 81% (active); in test [6] (at 50.0 µM), 79.5% (active).
For `CC1(c2ccccc2)OC1C(=O)N(c1ccccc1)c1ccccc1` (stereo not given), the growth inhibition was 14% in test [1] (setting [7]); 99% (active) in test [1] (setting [8]); 95.8% (active) in test [1] (at 50.0 µM); 18% in test [2] (setting [7]); 99% (active) in test [2] (setting [8]); 85% (active) in test [2] (at 50.0 µM). The growth inhibition in test [3] (setting [7]) was 12%; in test [3] (setting [8]), 98% (active); in test [3] (at 50.0 µM) it was 53.3%; in test [4] (setting [7]), 15%; in test [4] (setting [8]), 97% (active); in test [4] (at 50.0 µM) it was 96.7% (active). Further, the growth inhibition was 22% in test [5] (setting [7]); 98% (active) in test [5] (setting [8]); 92.7% (active) in test [5] (at 50.0 µM); 21% in test [6] (setting [7]); 97% (active) in test [6] (setting [8]); 97.7% (active) in test [6] (at 50.0 µM).
`COC12C=CC(CC1)C1=C2C(=O)c2nc(C)c(C)nc2C1=O` (stereo not given): the growth inhibition in test [1] (setting [7]) is -1%; in test [1] (setting [8]), 27%; in test [1] (at 50.0 µM), 30.8%; in test [2] (setting [7]), 9%; in test [2] (setting [8]), 20%; in test [2] (at 50.0 µM), 7.5%. Moreover, the growth inhibition is -1% in test [3] (setting [7]); 39% in test [3] (setting [8]); 33.6% in test [3] (at 50.0 µM); 21% in test [4] (setting [7]); 3% in test [4] (setting [8]); 20.8% in test [4] (at 50.0 µM). Moreover, the growth inhibition is 5% in test [5] (setting [7]); 8% in test [5] (setting [8]); 20.8% in test [5] (at 50.0 µM); 12% in test [6] (setting [7]); 52% in test [6] (setting [8]); 34.2% in test [6] (at 50.0 µM).
With `CSC(SC)(C(=O)O)c1cc(C)no1`, the growth inhibition in test [1] (setting [7]) was -7%; in test [1] (setting [8]) it was -23%; in test [1] (at 50.0 µM), 19.4%; in test [2] (setting [7]), -17%; in test [2] (setting [8]) it was -2%; in test [2] (at 50.0 µM) it was 16.6%. In addition, the growth inhibition was -17% in test [3] (setting [7]); -15% in test [3] (setting [8]); 2.55% in test [3] (at 50.0 µM); -7% in test [4] (setting [7]); 10% in test [4] (setting [8]); 45.2% in test [4] (at 50.0 µM). The growth inhibition is 14% in test [5] (setting [7]); 7% in test [5] (setting [8]); 5.2% in test [5] (at 50.0 µM); -2% in test [6] (setting [7]); -21% in test [6] (setting [8]); 1.2% in test [6] (at 50.0 µM).
Turning to `CCOc1ccc(/C=C\c2ccnc3ccccc23)cc1OCC`, the growth inhibition was -5% in test [1] (setting [7]); 97% (active) in test [1] (setting [8]); 98.3% (active) in test [1] (at 50.0 µM); -1% in test [2] (setting [7]); 99% (active) in test [2] (setting [8]); 97% (active) in test [2] (at 50.0 µM). The growth inhibition is 1% in test [3] (setting [7]); 99% (active) in test [3] (setting [8]); 50.9% in test [3] (at 50.0 µM); -3% in test [4] (setting [7]); 99% (active) in test [4] (setting [8]); 98.2% (active) in test [4] (at 50.0 µM). Besides, the growth inhibition was 5% in test [5] (setting [7]); 99% (active) in test [5] (setting [8]); 97.3% (active) in test [5] (at 50.0 µM); -13% in test [6] (setting [7]); 98% (active) in test [6] (setting [8]); 96.3% (active) in test [6] (at 50.0 µM).

The record behind these values is PubChem BioAssay (NCI).
